Screening data: PubChem BioAssay, National Center for Advancing Translational Sciences (NCATS)
Shown are actives, neighbours in structure and some others; about 11% of the full set was active somewhere.
BAZ2B inh = blocks human BAZ2B. Q9UIF8. 360,000 compounds, 4.4% hits. Potency, µM (doses to about 114 µM), hits mostly inhibitors. AID 504333. AlphaScreen BAZ2B-H3K14Ac peptide displacement; also: nearly all actives have a fitted effect of over 60% in size
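BAZ2B 50 nM plus b-H3(5-23)K14Ac 50 nM, PBS pH 7.4/0.01% Tween-20, 30 min RT; compound added (max 110 uM), 30 min RT; streptavidin donor/Ni-chelate acceptor beads 10 ug/mL final, 20 min dark; AlphaScreen read.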
PLK1 PBD inh = blocks phosphopeptide binding to human PLK1 polo-box domain. 360,000 compounds, 2.8% hits. P53350. Plk1 PBD binding of FITC phosphopeptide, fluorescence polarization. Potency, µM, most hits filed as inhibitors; also: series mostly up to about 57 µM; nearly all actives have a fitted effect of over 65% in size
JMJD2A Tudor = JMJD2A Tudor domain (human) inhibition; O75164; AID 504339; AlphaScreen JMJD2A-Tudor / H3K4me3 peptide binding; 390,000 compounds, 4.4% hits; Potency, µM (titrated, usually from 114 µM), actives largely listed as inhibitors; also: nearly all actives have a fitted effect of over 50% in size
VDR inhibitor = vitamin D3 receptor (human) inhibition; Potency, µM, actives largely listed as inhibitors; VDR-SRC2-3 peptide fluorescence polarization, 2 h; 400,000 compounds, 0.93% hits; P11473
Target sequence (P11473 whole entry, looked up): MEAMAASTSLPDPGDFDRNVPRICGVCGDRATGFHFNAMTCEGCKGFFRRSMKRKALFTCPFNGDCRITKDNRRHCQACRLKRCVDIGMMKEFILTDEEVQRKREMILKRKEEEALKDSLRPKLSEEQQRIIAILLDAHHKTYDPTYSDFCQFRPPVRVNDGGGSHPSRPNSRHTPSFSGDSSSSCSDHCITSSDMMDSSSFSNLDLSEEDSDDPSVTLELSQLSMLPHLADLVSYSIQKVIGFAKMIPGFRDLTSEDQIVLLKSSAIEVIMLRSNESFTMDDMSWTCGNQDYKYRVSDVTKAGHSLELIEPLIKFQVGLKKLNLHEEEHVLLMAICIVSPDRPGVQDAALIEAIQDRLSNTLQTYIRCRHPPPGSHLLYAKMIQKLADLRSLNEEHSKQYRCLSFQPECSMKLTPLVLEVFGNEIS
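Reagent solutions, kept cold and dark, are dispensed first; compounds are then pinned in at 23 nl, plates briefly spun, and incubated 2 h at ambient temperature. Inhibition of VDR–SRC2-3 peptide binding is read by fluorescence polarization.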
G9a inh = blocks human histone lysine methyltransferase G9a | Q96KQ7 | G9a H3K9 monomethylation, AlphaScreen, 2 h | Potency, µM (highest dose often 102 µM), usual class: inhibitors | 350,000 compounds, 8.8% hits; also: nearly all actives have a fitted effect of over 75% in size
Target sequence (Q96KQ7 913-1193 limits assumed): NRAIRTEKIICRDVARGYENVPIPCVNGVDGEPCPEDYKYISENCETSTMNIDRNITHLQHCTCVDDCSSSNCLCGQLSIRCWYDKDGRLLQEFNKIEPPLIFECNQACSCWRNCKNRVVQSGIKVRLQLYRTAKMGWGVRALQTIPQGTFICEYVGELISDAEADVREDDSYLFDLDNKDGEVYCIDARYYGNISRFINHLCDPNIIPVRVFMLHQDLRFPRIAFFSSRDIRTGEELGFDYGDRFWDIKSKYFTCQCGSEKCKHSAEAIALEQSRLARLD
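Signal arises when biotinylated H3K9 peptide, once monomethylated, bridges streptavidin donor and antibody-captured acceptor beads. Enzyme at 20 nM was preincubated 15 min with test compounds; peptide 500 nM and SAM 20 uM then reacted for 2 h.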
HP1b binding inh = blocks HP1-beta chromodomain binding to methylated histone tails | P83916 | AlphaScreen HP1-beta / biotin-H3K9me3 peptide binding | Potency, µM (doses to about 114 µM), most hits filed as inhibitors | 390,000 compounds, 0.56% hits | AID 540317; also: nearly all actives have a fitted effect of over 70% in size
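Compound inhibition of the preformed complex between 50 nM HP1-beta and 50 nM biotinylated H3K9me3 peptide was read by AlphaScreen. Buffer was PBS pH 7.4 with 0.01% Tween-20. Incubations ran 30 min at room temperature, with 10 ug/mL donor/acceptor beads.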
Of the large screens only hits and unclear results are named; the others gave an inactive call. Calls follow the shape of the dose curve; as a rule, active = well fitted curve in the direction sought with a large enough effect; inconclusive = small, poorly fitted or top-dose-only effect, or another doubt; inactive = no such curve, though single readings can be large; an effect the other way counts as inactive or inconclusive.

CCCc1ccc(O)c(N=Cc2cc(Br)cc(OCC)c2O)c1	BAZ2B inh inconclusive, JMJD2A Tudor inconclusive, G9a inh 5.6µM
Nc1cccc2nsnc12	PLK1 PBD inh inconclusive, G9a inh 11.2µM
CC1CCN(C(=S)NC(=O)c2cccc([N+](=O)[O-])c2)CC1	G9a inh 70.8µM
COc1ccc(CC(=O)NCc2n[nH]c(=S)n2-c2cccc(C)c2)cc1	JMJD2A Tudor 7.94µM, G9a inh 11.2µM
Oc1c(C(c2ccccn2)N2CCC(Cc3ccccc3)CC2)cc(Cl)c2cccnc12 (configuration not stated)	BAZ2B inh 50µM, PLK1 PBD inh inconclusive, JMJD2A Tudor 50µM, VDR inhibitor inconclusive, G9a inh 3.5µM, HP1b binding inh inconclusive
Cc1c(C(=O)OC2CCC(C)CC2)[nH]c2c1C(=O)CC(c1ccc(N(C)C)cc1)C2 (configuration not stated)	none (no result: PLK1 PBD inh)
CCc1ccc(N=c2c([N+](=O)[O-])nn(-c3ccccc3)n2O)cc1	BAZ2B inh 32µM, JMJD2A Tudor 45µM, G9a inh inconclusive, HP1b binding inh inconclusive
S=C(Nc1ccc2c(c1)OCCO2)Nc1ccc2c(c1)OCO2	BAZ2B inh inconclusive, G9a inh 50µM
CN1CCCN(S(=O)(=O)c2cccc(C#N)c2)CC1	G9a inh 56µM
COc1cc2c(cc1NC(=O)c1cncc(Br)c1)oc1ccccc12	PLK1 PBD inh 27µM
O=C(NCc1ccco1)C1CCCN(c2nnc(-n3cccc3)s2)C1 (configuration not stated)	BAZ2B inh inconclusive, PLK1 PBD inh inconclusive, JMJD2A Tudor 56.2µM, HP1b binding inh inconclusive
C#CCOCCOCCOCCNc1nc(N2CCOCC2)nc(N2CCN(C(=O)CCCCCCCCCCNC(=O)[C@@H]([C@H](C)CC)n3cc(CCCCCN)nn3)CC2)n1	BAZ2B inh inconclusive, JMJD2A Tudor inconclusive
Cc1nc(CSc2n[nH]c(=O)n2-c2cccc(F)c2)cs1	none
CCN(CC)c1ccc(CNC23CN4CN(CN(C4)C2)C3)cc1	JMJD2A Tudor inconclusive, G9a inh 3.2µM
Cc1nnc2n(c1=O)N=C(c1ccc(Cl)cc1)CS2	PLK1 PBD inh inconclusive, VDR inhibitor inconclusive, G9a inh 71µM
CCN(c1ccccc1)S(=O)(=O)c1ccc(C(=O)Nc2nnc(-c3ccco3)o2)cc1	PLK1 PBD inh inconclusive, G9a inh 50µM (no result: BAZ2B inh)
O=C(O)C1CCN(Cc2cccnc2)CC1	G9a inh inconclusive
O=C(c1nn(Cc2ccccc2)c(=O)c2ccccc12)N1CCN(C/C=C/c2ccccc2)CC1	BAZ2B inh inconclusive, G9a inh inconclusive
CCOC(=O)c1cnc2ccc(OCC)cc2c1N1CCN(c2cccc(Cl)c2)CC1	BAZ2B inh inconclusive (no result: PLK1 PBD inh)
O=C(Nc1ccc2c(c1)OCCO2)C1c2ccccc2OCC(=O)N1CCc1c[nH]c2ccccc12 (configuration not stated)	none (no result: BAZ2B inh, JMJD2A Tudor, VDR inhibitor, G9a inh, HP1b binding inh)
O=C1Nc2ccccc2C1=Nc1ccc2[nH]c3ccccc3c2c1	JMJD2A Tudor 35µM, HP1b binding inh inconclusive (no result: BAZ2B inh, G9a inh)
C=CCC1C=C(Cc2ccccc2)CC(CC=C)N1 (configuration not stated)	none
CC(C)c1cc(-c2nc(-c3ccccc3)no2)n[nH]1	none (no result: PLK1 PBD inh)
O=C(O)c1ccc(-c2ccccc2)[nH]c1=O	PLK1 PBD inh 24µM, VDR inhibitor inconclusive, G9a inh 56µM
COc1ccc(-c2cc(C(F)(F)F)n3nc(C(=O)Nc4ccccc4SC)cc3n2)cc1OC	none (no result: PLK1 PBD inh)
Cc1cc(N2CCN(C)CC2)ccc1NC(=O)c1cccc(S(=O)(=O)N2CCc3ccccc3C2)c1	BAZ2B inh inconclusive, G9a inh 28µM, HP1b binding inh inconclusive
O=C(Cn1cccn1)c1ccccc1	none
CCOC(=O)C(=N/O)/C(C)=N/NC(C)=O	G9a inh 7.1µM
COc1ccc(CN2C(=O)c3cccnc3C2Nc2ccc(C)cc2)cc1 (configuration not stated)	BAZ2B inh inconclusive, PLK1 PBD inh inconclusive
COc1ccc(S(=O)(=O)Nc2cc3c4c(c2)CCN4C(=O)CC3)cc1OC	none
Cc1ccc(Nc2nnc(SCc3cc(=O)n4ccsc4n3)s2)c(C)c1	G9a inh 35µM
COC(=O)[C@@]1(C)[C@H]2C(=O)N(C)C(=O)[C@H]2[C@H]2CN=C(SCc3ccc(C#N)cc3)N21	none (no result: BAZ2B inh, G9a inh)
Cc1cccc(C(=O)N2CCN(S(=O)(=O)N3CCCCCC3)CC2)c1	none
Cc1ccc(C(=O)Nc2cccc(C(=O)N/N=C/c3ccc(O)cc3)c2)cc1	none
COc1ccc(-c2sc3cc4c(cc3c2-c2ccc(OCCN3CCCCC3)cc2)OCO4)cc1	JMJD2A Tudor inconclusive (no result: BAZ2B inh, G9a inh)
O=C(CN1C(=O)NC2(CCCCC2)C1=O)N1CCN(S(=O)(=O)c2ccc(Cl)s2)CC1	G9a inh 18µM
Cn1ncc(Cl)c1C(=O)N1CCN(c2ccc(F)cc2)CC1	none (no result: G9a inh)
CCN(CC)C(=O)c1[nH]cnc1C(=O)NCC(=O)OCc1ccccc1	G9a inh 79µM
Cc1ccccc1NC(=O)CSc1nc2ccccc2c(=O)n1CC1CCCO1 (configuration not stated)	none
Clc1ccc(-c2csc3ncnc(NCCN4CCOCC4)c23)cc1	none
COc1cc2c3nnc(-c4ccc(F)cc4)c-3cn(Cc3cccc(F)c3)c2cc1OC	PLK1 PBD inh inconclusive, JMJD2A Tudor inconclusive, G9a inh 45µM (no result: BAZ2B inh)
C[C@H](CO)N1C[C@H](C)[C@@H](CN(C)Cc2ccc(-c3ccccc3)cc2)Oc2c(NC(=O)Nc3ccc(C(F)(F)F)cc3)cccc2C1=O	none (no result: BAZ2B inh, G9a inh)
